# Compound activity deposited in PubChem BioAssay by National Center for Advancing Translational Sciences (NCATS).
# This is a sample that favours compounds with a hit; in the whole collection about 2.2% have one here.
# Mito fusion act = inhibitors of mitochondrial division or activators of mitochondrial fusion; Potency, µM (top dose mostly 46.1 µM), inactives show at the top dose growth rescue (activation), actives largely listed as activators; actives 0.23% (n = 320,000); S. cerevisiae fusion-defective mutant growth rescue, CellTiterGlo 48 h; note: % of control where 0% means no effect; nearly all actives have a fitted effect of over 45% in size
#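 Compounds are tested for their ability to restore growth of mitochondrial fusion-defective yeast strains at non-permissive 37C in YPEG medium over 48 hours. Viability is quantified by luciferase luminescence.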
# FUS yeast rescue = FUS proteinopathy suppression in yeast; S. cerevisiae FUS-expressing, growth rescue, OD600, 24 h; Potency, µM (series often up to 76.6 µM), most hits filed as activators; actives 0.24% (n = 390,000);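 note: plate controls were DMSO vehicle for no effect and reference control for full effect; nearly all actives have a fitted effect of over 55% in size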
#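 Compound concentration series was pinned onto galactose-induced FUS-expressing yeast seeded at OD 0.005. Plates sat 24hr at 30C; absorbance at 600 nm gave growth. DMSO served as background control.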
# aSyn rescue = rescues yeast growth from alpha-synuclein toxicity. Yeast expressing alpha-synuclein, growth rescue, BacTiter-Glo, 24 h. Potency, µM (titrated, usually from 46.1 µM), inactives show at the top dose growth rescue (activation), hits mostly activators. actives 0.14% (n = 370,000). AID 652106; note: % of control where 0% means no effect; nearly all actives have a fitted effect of over 65% in size
#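 Screening used galactose-induced yeast with toxic alpha-synuclein levels, exposed to compound for 24 hr at 30 deg C. Cell growth, read with BacTiter-Glo luminescence, gave the measured signal.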
# TDP-43 yeast inh = inhibitors of TDP-43 toxicity in yeast; actives 1.8% (n = 410,000); Potency, µM (series often up to 46.1 µM), for inactives: at the highest dose growth rescue (activation), hits mostly activators; TDP-43 expressing yeast growth rescue, BacTiter-Glo, 24 h; AID 652104; note: % of control where 0% means no effect; nearly all actives have a fitted effect of over 50% in size
#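 Cell-based yeast growth screen: TDP-43 expression induced in galactose, inoculum OD600=0.02 after raffinose pregrowth to mid-log. Read-out BacTiter-Glo luminescence at 24 hr, 30 deg C; inhibition of toxicity seen as signal increase.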
# Abeta yeast res = compounds reversing amyloid beta toxicity in yeast; yeast expressing A-beta42, growth rescue, OD600, 48 h; response scale: 0% DMSO, 100% iron-clioquinol control; Potency, µM (titrated, usually from 46.1 µM), most hits filed as activators; actives 0.063% (n = 410,000); note: nearly all actives have a fitted effect of over 55% in size
#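 Yeast A-beta toxicity model in growth medium with pinned compounds, 48 h at 30 C; growth read as absorbance at 600 nm. Normalized to FeCl3/clioquinol equimolar mix (positive) and DMSO (negative).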
# An asterisk follows results filed as active; i = inactive; ? = inconclusive; . = no result given; [ ] = dose if it differs, or a comment. Calls come from the whole dose curve; as a rule, active = well fitted curve in the direction sought with a large enough effect; inconclusive = small, poorly fitted or top-dose-only effect, or another doubt; inactive = no such curve, though single readings can be large; an effect the other way counts as inactive or inconclusive. Potency is the fitted concentration of half-maximal effect.
SMILES,Mito fusion act,FUS yeast rescue,aSyn rescue,TDP-43 yeast inh,Abeta yeast res
CC1Cc2cc(S(=O)(=O)N3CCCCC3)ccc2N1C(=O)C1CCC1 (stereo unspecified),3%,i,-1%,?,.
COc1ccc(C(O)c2nc(-c3ccc(Cl)cc3)cs2)cc1 (stereo unspecified),.,i,11µM*,?,?
O=C(O)c1ccc(N=C2SCC(=O)N2Cc2ccccc2)cc1,10%,i,25%,?,i
Cc1ccc(-n2ncc3c(NCc4ccccc4)ncnc32)cc1,-2%,i,-3%,9%,i
COCc1cccc(-c2csc(C(C)(O)c3ccccc3)n2)c1 (stereo unspecified),.,i,-4%,35µM*,i
Cc1cnc(C=O)c2cccc([N+](=O)[O-])c12,.,i,14%,20µM*,i
O=C(O)CC1(CC(=O)Nc2ccc3sccc3c2)CCCCC1,1%,i,-15%,7.9µM*,i
Cc1cc(OCc2cc(C(=O)N(C)C(C)c3ccccn3)no2)cc(C)c1Cl (stereo unspecified),10%,?,2%,22µM*,?
Cc1ccc(Nc2nc(-c3ccccc3)nc3ccccc23)cc1,.,i,-31%,13µM*,i
C[C@]1(C2CCCC2)Cc2cc(OCC(=O)O)c(Cl)c(Cl)c2C1=O,.,i,4%,8%,i
CCc1cc(=O)oc2cc(C)c(CN3CCCC(C)C3)c(O)c12 (stereo unspecified),4%,7.1µM*,12%,-26%,i
CC(C)(C)C(=O)Nc1cc(-c2cccc(Br)c2)nn1-c1ccccc1,.,i,.,22µM*,i
Cc1ccc(S(=O)(=O)Nc2ccc(SC(F)F)cc2)c(C)c1,?,.,18µM*,-65%,i
Cc1oc2c(C)c3oc(=O)c(CCC(=O)O)c(C)c3cc2c1-c1ccccc1,3.5µM*,i,15%,25%,i
CCOC(=O)c1cc(NC(=O)c2ccc(C)cc2)c(=O)n2c1oc1ccc(Cl)cc12,.,i,.,-12%,i
CCC(=O)Nc1ccc(-c2nnc(SCc3ccccc3)n2C)cc1,.,.,-12%,.,.
CC1CCN(c2oc(-c3ccc(OCc4ccccc4Cl)cc3)nc2C#N)CC1,.,.,-1%,.,.
COc1ccc(CNC(=O)CCc2c(C)nn(-c3ccc(N4CCCCC4)nn3)c2C)cc1,.,i,.,-3%,i
COC(=O)c1ccc(Cl)c(NS(=O)(=O)c2ccc3c(c2)OCCO3)c1,19%,i,6%,25µM*,i
O=C(OCn1ncc(Cl)c(Cl)c1=O)c1ccc(F)cc1,-22%,.,.,.,.
O=C(Nc1cc(Cl)cc(Cl)c1)c1ccc(F)c(S(=O)(=O)N2CCCC2)c1,.,i,.,18µM*,i
O=C(C1CCCN(S(=O)(=O)c2cc(Cl)ccc2Cl)C1)N1CCCCCC1 (stereo unspecified),-11%,.,3%,11µM*,i
Cc1ccc(C)c(N2CCN(C(=O)C3CCCN(S(=O)(=O)c4ccc5c(c4)oc(=O)n5C)C3)CC2)c1 (stereo unspecified),.,?,.,2%,i
Cc1cccc(-c2cc(NC(=O)C(C)(C)C)n(-c3ccccc3)n2)c1,.,i,.,?,i
CN(C)C(=O)/C=C\c1cn(-c2ccccc2)nc1-c1ccc2c(c1)OCCO2,18µM*,i,8%,0%[0.397 µM],i
SMILES,Mito fusion act,FUS yeast rescue,aSyn rescue,TDP-43 yeast inh,Abeta yeast res
Cc1nc([N+](=O)[O-])c(C(=O)OCc2ccccc2Br)n1C,-3%,i,1%,15%[9.22 µM],i
CC1(C)Cc2nc3sc4c(N(CCO)CCO)ncnc4c3cc2CO1,-2%,i,-2%,-7%,i
CCC(=O)Nc1nc2ccccc2n1CCN1CCOCC1,-3%,i,3%,-1%,i
Cn1c(C(=O)Nc2ccccc2)cc2sccc21,7%,i,6%,13µM*,i
COC(=O)[C@]12C[C@H](CC(=O)N3CCN(C(=O)c4ccco4)CC3)C(=O)N(Cc3ccc(Cl)cc3Cl)C1=C[C@H](C(C)(C)C)O[C@@H]2C,.,11µM*,.,.,.
COc1ccc2c(c1)CC[C@@H]1[C@@H]2CC[C@]2(C)[C@@H](C(C)=O)C[C@@H]12,-1%,i,9%,3%,i
OC(c1ccc(Cl)cc1)c1ncc(-c2ccc(Oc3ccccc3)cc2)[nH]1 (stereo unspecified),.,?,-1%,20µM*,i
Brc1ccc(CSc2nnc(-c3ccccn3)n2Cc2ccco2)cc1,?,i,-1%,2%,i
CC1(Cc2ccccc2OC(F)(F)F)C(=O)Nc2ccc(S(=O)(=O)NC3CCCCC3)cc21 (stereo unspecified),.,i,-11%,12%,i
COc1ccccc1NC(=O)Cc1coc2cc(C)ccc12,4%,i,5%,11µM*,i
O=[N+]([O-])c1cc(Cl)c2cccnc2c1O,?,i,?,?,i
COc1ccc(CC(=O)c2ccc(O)cc2O)cc1,5%,i,-4%,13µM*,i
CCc1ccc(NC(=O)c2noc(C(C)C)c2[N+](=O)[O-])cc1,-2%,i,2%,11µM*,i
CC1CC1c1ccc(/C=C(\C#N)C(=O)Nc2ccccc2Cl)o1 (stereo unspecified),20%,.,17%,11µM*,i
CCN(CC)c1nc(C#N)nc(N2CCOCC2)n1,.,.,4%,.,.
Cn1c2ccccc2c(=O)c2ccc(F)cc21,4%,i,14µM*,-62%,i
CCN(CC)S(=O)(=O)c1cnccc1N1CCN(c2cccc(Cl)c2)CC1,13µM*,i,2%,?,i
CCc1cccc(NC(=O)CN(C)S(=O)(=O)c2ccc3c(c2)n(C)c(=O)c(=O)n3C)c1,.,i,.,29%,i
COc1ccc(-c2nnn3c2Cn2c4ccccc4c(=O)n2[C@@H](C(C)C)C3)cc1,.,i,.,.,.
Cc1ccccc1OCc1nc2ccccc2n1C,-15%,i,-16%,18µM*,i
COc1ccc(NC(=S)NC(C)Cc2cccs2)cc1 (stereo unspecified),-1%,i,1%,?,?
Cn1nnnc1N=N/C(=N/Nc1ccccc1)c1ccccc1,6%,i,3.2µM*,?,?
C[C@@H]1CN([C@H](C)CO)C(=O)c2cc(/C=C/c3ccccc3)cnc2O[C@H]1CN(C)C(=O)NC1CCCCC1,.,i,2%,12%,i
CCc1ccc(CNC(=O)c2ccc(-n3c(C)cc4c3CCC(C)C4)cc2)cc1 (stereo unspecified),.,i,.,30%,i
Cc1ccc(S(=O)(=O)N2CCOC23CCN(C(=O)c2ccccc2Br)CC3)cc1,-13%,i,5%,16µM*,.
COc1ccc([C@H]2CC(=O)C=C(c3cccc(Cl)c3)C2)cc1,?,i,0%,18µM*,i
